Drawing on the supplement of paper PMC6555819, this text covers PBM binding z-score for 40 sequences.

This experiment has as its system VDR:RXRa (NR concentration 270 nM, RXRa partner concentration 90 nM). Put plainly: PBM binding z-score (relative to random genomic background probes); higher = stronger binding; sequences stand for … in GC…GCGATTGACAGCGTAGAATGAAGG
The method, then: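 Protein-binding microarray (Agilent 4x180K custom design, double-stranded 60-nt probes: 5' GC cap, 34-nt variable region, 24-nt constant primer region; full probe sequence given). Purified or IVT nuclear receptor:RXRα heterodimers (3:1 NR:RXRα, mostly 270:90 nM) or homodimers were incubated for 1 h in PBS with 2% milk and no ligand, then detected with Alexa488 antibodies. Fluorescence from o1-orientation probes (~5 replicates averaged) was converted to z-scores against 500 random hg19 background probes. Variable regions are seed direct-repeat (DR0–DR5) sites, all their single-nucleotide variants and half-site ablations.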
With CTACCAAGGTGTACAAGGTCGTTGATTACTATTC, the PBM binding z-score is 2.39.
ATATGTAGGTTAGCTGGGGTCATTAAGACTAGGC gave a PBM binding z-score of 5.83.
Take CCAGACAGGTGAGAAGGTAACTCGGCCTCGATTA: the PBM binding z-score is -0.138.
On to ACCGAAAGGTCGACGAGGTGAGTATACACCGTTT, for which the PBM binding z-score stood at 5.14.
Consider TCGAGTAGGTTATTCGGGGCATTCAGCCAACATA, for which the PBM binding z-score was found to be 4.03.
To AGTCAAAGTTCAGGACCAGGTAACGTAAAGCACG belongs 2.41; to CGTCCAAGGTCAAAGGTCAGTGAGGAGATGACGG, 6.92; to GAAACGAGGGCATTCGAGTTGATAGCATGGCGAT, 3.97.
To GGAACGAGGGCATTCGCGTTGATAGCATGGCGAT belongs 1.53; to GCGACTGGGGCATCAACAGGTTACCATAACTTAA, 0.0297; to ATCGAAAGCTCGACGAGGTGAGTATACACCGTTT, -0.25.
The value for AGAGTGAGGTTATACGTAGATCAGGGAAGAAAGT was 1.6.
In the case of CCTTACGGGTCACGAGATTATAGCACGACGAGCG, the PBM binding z-score came to 3.55.
As for TCTATTAGTTGATTAGGGCAATCGAAACAGCGGA, the PBM binding z-score stood at 0.607.
As for ATATGTAGGCTAAGGGTCATTCAGGTTGGTTCGC, the PBM binding z-score is 5.13.
For the sequence AGTCAAAGTTCATCTAGGTAACGTCAGATATGCT, the PBM binding z-score stood at 5.17.
For CCTCGTAGGACAGAAGGTCAGAGCTGTCCGCTTT, the PBM binding z-score turned out to be 1.13.
With CCTACTGAGCCAAAGGTCATTGATTCCAATGCTC, the PBM binding z-score was determined as 4.81.
In turn, CATACAGGGTCAGCTAGGCCAGAGTGGGGACGGC came in with a PBM binding z-score of 4.01.
For the sequence ATCTCTAGGTAAAAGATCAGTGAATCCCGAGGAT, the PBM binding z-score was -0.291.
ATATGTAGGTTACATCCGGATCATTCAGGCTATG yielded a PBM binding z-score of 0.945.
For CCTAGCAGGCCAGGGACACTCAAGCATTTCGCTT, the PBM binding z-score is -0.417.
For GCTATTAGTTGAATGGGCAACCGAATGATTCTCG, the PBM binding z-score is -0.287.
Regarding GCATATAGGTAATACAAAGTGAAAGTCCGATTGT, the PBM binding z-score was -0.024.
ACTTACGGGTCAACGCGGTTATAGCACGCGTATA came in with a PBM binding z-score of 6.31.
To GCTATTAGTTGAAAGGGCAACCTAATGATTCTCG belongs 0.478; to CCTGCTAGGTAATGGTCAGCTAATCTACAGTATG, -0.407.
GATACAGGGTCAGCTAGAGGCCTGAGTATGGAAA came in with a PBM binding z-score of 2.2.
In the case of GATACAGGGCCAGCTAGAGGCCAGAGTATGGAAA, the PBM binding z-score is -0.843.
The sequence ATCTCTAGCTAAAGTTCAGTGAAAGATCGATAGA gave a PBM binding z-score of 1.49.
Regarding CGTCCAAGGTCAATGCTAGGTCAGCGAAAGCATT, the PBM binding z-score came out at 4.93.
In the case of TATACAGGGTCAAATGCCAGAGTACGAATGTCGA, the PBM binding z-score came out at 4.82.
GCGACTGGGTCAAAGCAGGTTACCATAAGGTTGG gave a PBM binding z-score of 3.06.
ACTAGCAGGCCACGGGTCACTCAAGATTAGTCCG displayed a PBM binding z-score of 1.2.
For the sequence ACTGTTAGTTGAGACGAGGGCAACCGATAGGTTG, the PBM binding z-score turned out to be 0.595.
As to GCGCCTGGGGCAAAGCAGGTTACCATAAGGTTGG, the PBM binding z-score was -0.092.
In turn, CGTCCAAAGTCAATGCTAGGTCAGTGAAAGCATT returned a PBM binding z-score of 0.457.
AGTCAGAGTTCAGGACGAGGTAACGTAAAGCACG had a PBM binding z-score of 3.77.
To TCATATAGGTAATACAGGTCAAAGTCGGCATCTA belongs 4.07.
In turn, GCTGCTAGGTCAGGTTCGTCAGCTAACGGGTACG had a PBM binding z-score of 1.44.
